Screening data as filed in PubChem BioAssay.
Pf growth 96h: P. falciparum growth inhibition at 96 hour, primary screen for plastid delayed-death inhibitors; 320,000 tested, 6.9% active; P. falciparum luciferase reporter growth, 96 h; Potency, µM (doses to about 28.7 µM), for inactives: at the top dose activity change, negative = inhibition, most hits filed as inhibitors; AID 504834; also: % is scaled to controls: 0 for no effect and ±100 for the full control effect
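Readout is luminescence from an integrated firefly luciferase in P. falciparum. Red cells, 2% hematocrit and 0.05% parasitemia final, were cultured with compound through two parasite generations (96 hours) at 37 C, 5% CO2.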
SARS PLpro yeast: inhibitors of SARS-CoV papain-like protease in yeast; S. cerevisiae expressing SARS-CoV PLpro, growth rescue; Potency, µM (highest dose often 32.9 µM), inactives show at the top dose activity, positive = growth rescue, hits mostly activators; 330,000 tested, 0.19% active; calls by dose curve; also: 0% is about no effect; nearly all actives have a fitted effect of over 55% in size
Pf growth 48h: P. falciparum growth inhibition at 48 hours (one generation) | P. falciparum luciferase growth in erythrocytes, 48 h | Potency, µM (doses to about 28.7 µM), inactives show at the top dose activity change, negative = inhibition, usual class: inhibitors | 310,000 tested, 5.9% active; also: % is scaled to controls: 0 for no effect and ±100 for the full control effect
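Compounds are pin-transferred into medium, infected erythrocytes (2% hematocrit, 0.1% parasitemia final) are added, and plates sit one parasite generation at 37 C in 5% CO2. Detection reagent is then added and luminescence measured.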
NS1 inh: influenza NS1 inhibition | Potency, µM (doses to about 46.1 µM), inactives show top-dose activity, positive = more growth | 270,000 tested, 0.4% active | AID 2326; calls by dose curve; also: actives are rising curves; nearly all actives have a fitted effect of over 50% in size
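Recovery from NS1-induced slow growth read by OD600 in budding yeast switched to galactose assay medium (pH 6.0, -URA) at 1:100 dilution. Compound 23 nl per well; the matching strain lacking NS1 serves as control.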
RE007 growth inh: less growth of the S. pombe RE007 Vpr strain; Potency, µM (doses to about 92.2 µM), for the others: at the top dose activity change, negative = less growth, usual class: inhibitors; 360,000 tested, 0.21% active; S. pombe RE007 Vpr strain, BacTiter-Glo ATP luminescence, 24 h; AID 651644; active = well fitted falling curve with a large enough effect; inconclusive = small, poorly fitted or top-dose-only effect; inactive = no such curve, though single readings can be large or run the other way; also: % is scaled to controls: 0 for no effect and ±100 for the full control effect; nearly all actives have a fitted effect of over 50% in size
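Fission yeast strain RE007, carrying one chromosomally integrated HIV-1 vpr copy, was seeded at OD 0.01 in PMG+AL medium with 23 nL pinned compound. After 24 h at 30 °C and 99% humidity, viability was read by BacTiter-Glo luminescence.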
* = called active by the depositor; i = inactive; ? = inconclusive; · = no result shown; [ ] = remark or other dose. In the library only some 9.5% were active in any assay of this set; here they are far more common. Unless noted, calls follow the shape of the dose curve; as a rule, active = well fitted inhibition curve with a large enough effect; inconclusive = small, poorly fitted or top-dose-only effect, or another doubt; inactive = no such curve, though single readings can be large or run the other way. Potency is read from the fitted curve at half-maximal effect.

SMILES	Pf growth 96h	SARS PLpro yeast	Pf growth 48h	NS1 inh	RE007 growth inh
CCN1CCn2c3c(c4cc(C)ccc42)CCCC31 (stereo unspecified)	55%	-2%	8.3µM*	-2%	-5%
COC(=O)C1=C(c2ccc(OC(F)(F)F)cc2)C[C@@H]2CC[C@H]1N2C(=O)NCCOc1ccccc1Cl	?	2%	10µM*	·	1%
CCN(CC)S(=O)(=O)c1ccc(/C=C/C(=O)OCC(=O)NCc2ccco2)cc1	·	2%	·	·	3%
Fc1cccc(CSc2nc3ncccc3[nH]2)c1	12µM*	-14%	?	6%	6%
CCOC(=O)c1sc(NC(=O)c2ccc(Cl)s2)cc1C	?	0%	?	-105%	-6%
COc1ccccc1CC(=O)O/N=C(\N)Cc1cccc2ccccc12	?	-45%	5.9µM*	-22%	6%
O=C(N/N=C/c1cc([N+](=O)[O-])ccc1O)Nc1ccccc1	-14%	-2%	?	-3%	-7%
CCOC(=O)[C@@H]1[C@H]2COc3ccc(Br)cc3[C@@H]2N2C(=O)N(c3ccc(C)cc3)C(=O)[C@]12C	13µM*	0%	?	27%	-1%
O=C(c1ccco1)N(Cc1ccco1)c1ccc(O)cc1	9.3µM*	-3%	?	0%	2%
Cc1c(NC(=O)NC(=O)c2ccc(F)cc2)c(=O)n(-c2ccccc2)n1C	-26%	1%	23%	-2%	-1%
O=C(Cc1cccc2ccccc12)N/N=C/c1ccc(Sc2cccc3cccnc23)o1	6.6µM*	3%	·	21%	·
C[C@H]1CCC/C=C/C2C[C@H](O)CC2[C@H](O)/C=C/C(=O)O1 (stereo partly specified)	2.1µM*	13%	2.9µM*	-9%	20%[18.4 µM]
Cc1nc(-c2cccc(NC(=O)c3cccc(S(=O)(=O)N4CCCC4)c3)c2)cs1	?	1%	12µM*	·	-12%
COc1cccc(COC(=O)c2cc(S(=O)(=O)N3CCCCC3)ccc2N2CCOCC2)c1OC	?	-4%	6.6µM*	·	-8%
Cc1ccc(S(=O)(=O)N2CCC(C(=O)N3CCc4ccccc43)CC2)cc1C	?	-2%	?	·	0%
Oc1ccc(Cl)cc1CNc1cnc2ccccc2c1	2.6µM*	-2%	-22%	-8%	-22%
Cc1nnsc1S(=O)c1ccc(Cl)c(Cl)c1 (stereo unspecified)	5.2µM*	-1%	·	6%	3%
CC(C)Cc1nnc(NC(=O)c2ccc(-n3cncn3)c([N+](=O)[O-])c2)s1	·	·	·	·	16%
C=C1C=C(C(F)F)n2ncc(C(=O)Nc3ccc(C(C)CC)cc3)c2N1 (stereo unspecified)	-16%	·	?	·	·
C=C(Br)Cn1c(CC)nc2ccccc21	?	18%	36%	9%	-5%
CCCCCCCC/C=C\CCCCCCCC(=O)NCCO	2.6µM*	·	2.9µM*	-11%	-8%[18.4 µM]
COc1ccc(N2CCN(CC(O)COC(c3ccc(F)cc3)c3ccc(F)cc3)CC2)cc1 (stereo unspecified)	15µM*	-1%	9.3µM*	-3%	-18%
O=C(NCC1CCCO1)C1CCCN(S(=O)(=O)c2cc(Cl)ccc2Cl)C1 (stereo unspecified)	-8%	-4%	-5%	-1%	11%
Cc1ccc(Nc2nc(N)nc(CN3CCN(Cc4ccc5c(c4)OCO5)CC3)n2)cc1	·	-1%	10µM*	2%	10%
CCC(C)Sc1ccc([C@@H]2[C@@H]3C(=O)N(CC)C(=O)[C@@H]3[C@]3(C(=O)OC)CCCCN23)cc1 (stereo partly specified)	·	2%	·	·	-12%
SMILES	Pf growth 96h	SARS PLpro yeast	Pf growth 48h	NS1 inh	RE007 growth inh
C/C(N)=C(/C#N)C(=O)COC(=O)c1cc(C)n(-c2ccc(F)cc2)c1C	3.3µM*	-15%	8.3µM*	-5%	1%
Cc1ccc(Cl)cc1NC(=S)N(CCCN1CCN(C)CC1)Cc1cccs1	0%	2%	0%	-1%	-2%
O=C(NC(=S)Nc1ccc2oc(=O)ccc2c1)c1cccc(Cl)c1	20%	-16%	7%	2%	-1%
O=C(c1ccc2c3c(cccc13)CC2)C1CCCN(Cc2cccnc2)C1 (stereo unspecified)	?	-1%	1.7µM*	-1%	1%
COc1ccc(NC(=O)c2cccc(S(=O)(=O)NCc3ccccc3)c2)cc1S(N)(=O)=O	-28%	-1%	?	·	-5%
CCSc1nsc(NC(=O)Nc2cccc(F)c2)n1	65%	-23%	5.9µM*	-134%	-15%
COc1ccc(CNC(=O)Cn2c(=O)n(CCC(=O)N3CCCCC3)c(=O)c3sccc32)cc1	0%	-3%	4%	7%	-6%
C[C@@H](c1ccccc1)N1C[C@@H](COCc2ccccc2)Oc2cc(N3CC[C@@H](N(C)C)C3)ccc2S1(=O)=O	·	·	·	·	-14%
Cc1ccccc1CN1CCN(C(=O)c2cccc3ccccc23)CC1	0%	2%	12µM*	-31%	23%
N#CC1(c2ccccc2)CCC(=NO)CC1 (stereo unspecified)	1.9µM*	26%	·	-2%	12%
Cc1cnc(NC(=O)c2cc3c(C)nn(-c4ccccc4)c3s2)s1	?	-5%	6.6µM*	18%	-9%
O=C1C(=O)N(CCN2CCOCC2)C(c2ccc(Cl)cc2)/C1=C(/O)c1ccc(S(=O)(=O)N2CCOCC2)cc1 (stereo unspecified)	2.6µM*	3%	-40%	7%	-20%
COc1ccc(OC)c(NC(=O)C2CCCN2C(=O)OCc2ccccc2)c1 (stereo unspecified)	15%	3%	13µM*	-22%	-21%
O=C(NCC(=O)N(c1cccc(F)c1)C(C(=O)NC1CCCC1)c1ccco1)c1ccco1 (stereo unspecified)	-22%	2%	1%	5%	-11%
Cc1ccc(-c2nn(-c3ccccc3)cc2CSC(=N)N)cc1	1.7µM*	0%	?	-6%	7%
Clc1cccc(OCCn2ccnc2)c1	i	3%	-3%	10%	7%
O=C(Nc1ccc2ccccc2c1)N1CCN(c2ncccc2C(F)(F)F)CC1	?	-6%	?	-36%	-1%
COCCNC(=O)C(=O)NCC1OCCN1S(=O)(=O)c1cc(F)ccc1F (stereo unspecified)	·	·	·	·	-16%
COc1ccc(C(=O)Nc2ccc3oc(-c4cccc(F)c4)nc3c2)cc1OC	?	2%	·	-4%	6%
COC(=O)Cn1cc(C(=O)C(C)(C)C)c2ccccc21	2%	-1%	18%	1%	-15%
C=CCN(c1ccccc1OC)S(=O)(=O)c1cccc(C(=O)NCC(c2ccc(OC)cc2)N2CCCC2)c1 (stereo unspecified)	·	·	·	·	2%
Cc1oc(-c2ccccc2)cc1C(=O)NC1CCN(Cc2ccccc2)CC1	2%	-1%	42%	0%	-1%
Cc1ccc(C(=O)OCC(=O)N(Cc2ccccc2)C(C)C)cc1C	·	-2%	·	·	2%
